Screens (PubChem BioAssay)
MazEF act = activators of E. coli MazEF toxin-antitoxin RNase | activation, % at 20 µM | FAM/BHQ RNA-DNA oligo cleavage fluorescence, 5 h | 0.32% of 350,000 active; in the data active = activation above about 50%
Anthrax LF inh2 = blocks Bacillus anthracis lethal factor protease | P15917 | multiplex microsphere protease cleavage assay, LF | inhibition, % at 10 µM | 0.12% of 360,000 active | AID 588501; note: plate controls were buffer without enzyme for full effect and enzyme alone for no effect
Target sequence (P15917 whole entry, looked up): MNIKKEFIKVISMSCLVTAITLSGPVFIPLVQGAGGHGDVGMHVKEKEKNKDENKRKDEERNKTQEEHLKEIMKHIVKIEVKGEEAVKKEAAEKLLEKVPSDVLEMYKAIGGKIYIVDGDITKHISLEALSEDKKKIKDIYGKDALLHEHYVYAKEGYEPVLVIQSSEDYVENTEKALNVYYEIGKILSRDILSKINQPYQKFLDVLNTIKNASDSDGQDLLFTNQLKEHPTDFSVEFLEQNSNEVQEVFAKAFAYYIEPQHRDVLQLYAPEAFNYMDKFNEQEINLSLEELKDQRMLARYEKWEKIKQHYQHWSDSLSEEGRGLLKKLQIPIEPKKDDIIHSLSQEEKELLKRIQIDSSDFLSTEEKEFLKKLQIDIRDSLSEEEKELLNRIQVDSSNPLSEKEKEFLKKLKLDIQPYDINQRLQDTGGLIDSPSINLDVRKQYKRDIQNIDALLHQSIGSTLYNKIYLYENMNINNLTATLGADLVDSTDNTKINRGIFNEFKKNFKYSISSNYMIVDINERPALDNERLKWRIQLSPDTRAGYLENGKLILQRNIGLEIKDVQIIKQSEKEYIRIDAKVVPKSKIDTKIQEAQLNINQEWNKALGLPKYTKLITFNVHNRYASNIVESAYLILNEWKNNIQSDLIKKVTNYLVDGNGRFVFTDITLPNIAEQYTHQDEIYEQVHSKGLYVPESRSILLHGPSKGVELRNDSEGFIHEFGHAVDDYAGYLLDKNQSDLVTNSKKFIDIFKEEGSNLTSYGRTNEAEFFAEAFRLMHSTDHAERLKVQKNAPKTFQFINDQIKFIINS
SSB-PriA inh = K. pneumoniae PriA-SSBct interaction inhibition | inhibition, % at 33 µM | 0.6% of 430,000 active | AlphaScreen SSBct-PriA binding, biotinylated peptide | AID 1272365; in the data active = inhibition mostly above about 37%, no sharp cut-off; inactive = mostly below about 20%;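 note: plate controls were negative control peptide for no effect and reference peptide for full effect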
BoNT A protease = inhibitors of Botulinum neurotoxin A light chain protease | multiplex microsphere protease substrate cleavage, flow cytometry | inhibition, % at 10 µM | 0.17% of 360,000 active; note: plate controls were buffer without enzyme for full effect and enzyme alone for no effect
BoNT F protease = blocks Botulinum neurotoxin F light chain protease; Multiplex microsphere protease cleavage assay, flow cytometry; inhibition, % at 10 µM; 0.22% of 360,000 active; in the data active = inhibition above about 35%, passing the limit was not always enough; inconclusive = no clear call, values can overlap the other calls; note: plate controls were buffer without enzyme for full effect and enzyme alone for no effect
Autofluor counter = flagged as autofluorescent in microsphere protease counterscreen; 3.1% of 360,000 active; fluorescence intensity (no concentration beside the values); compound autofluorescence counterscreen, microsphere flow cytometry; stronger effect = higher value; in the data active = fluorescence intensity above about 16000; inconclusive = no clear call, values can overlap the other calls
Active calls of the source: *; ? = inconclusive; · = no result shown. Most compounds without a hit are left out; they make up all but 3.3% or so of the library. Cut-off read from the data, not from the text of the source, unless noted: active = inhibition above about 30%; inconclusive = no clear call, values can overlap the other calls; inactive = below that.

SMILES	MazEF act	Anthrax LF inh2	SSB-PriA inh	BoNT A protease	BoNT F protease	Autofluor counter
COc1cccc(CNC(=O)Cn2cnc3c(oc4ccccc43)c2=O)c1OC	·	·	7	·	·	·
CC(C)OCCCN1CC2=C(C1=O)C(c1ccccc1F)NC(=O)N2 (configuration not stated)	·	·	-2	·	·	·
O=C(NCCCn1nc(-c2ccc(F)cc2)ccc1=O)Nc1ccc2c(c1)OCCO2	·	·	-6	·	·	·
Nc1ncnc2nc(SCC(=O)N3CCN(c4ccccc4)CC3)[nH]c12	-13	-12	13	?	19	17350*
O=C(Nc1nc2c(s1)CCCC2)c1cccc(Br)c1	·	·	7	·	·	·
Cc1ccccc1-c1nc(CN2CCCC(C(=O)NCc3cccnc3)C2)c(C)o1 (configuration not stated)	-5	-2	-6	?	-8	24766*
O=[N+]([O-])c1ccc(N2CCCC2)cc1N1CCCC1	-2	-4	47*	0	2	3140
O=C(O)c1ccc2c(n1)NCCC2	·	·	94*	·	·	·
COc1nc(OC)nc(N2CCC(C(=O)Nc3cccc4ccccc34)CC2)n1	3	-3	-7	-2	-4	23395*
COc1ccc(CCC(=O)Nc2ccccc2-c2cn3ccccc3n2)cc1	·	·	0	·	·	·
COC(=O)c1cc(C(=O)OC)n(Cc2ccc(Br)cc2)n1	-5	-2	-6	?	-5	21618*
Cc1ncc2c(c1OC(=O)c1ccccc1)COC(C)(C)OC2	1	-1	-12	?	-4	23118*
Cc1cc2c(cc1C)NC(CC(=O)Nc1ccc(C)c([N+](=O)[O-])c1)C(=O)N2 (configuration not stated)	·	·	-8	·	·	·
CCN(CC)c1ccc(/C=c2\sc3nc4ccccc4n3c2=O)c(O)c1	-153	10	·	24	-2	5189
CN(C)c1ccc(CN(C(=O)C2COc3ccccc3O2)C2CCS(=O)(=O)C2)cc1 (configuration not stated)	-4	-4	20	0	0	19479*
Cc1cccc(NC(=S)NC(=O)Cc2ccccc2)c1C	-8	-9	-5	0	?	2893
COc1ccc(CN2CCN(c3cccc(C)c3C)CC2)cc1OC	3	-14	1	6	10	17421*
CCc1ccc(N/C(SCc2ccccc2C)=C(/C#N)C(=O)NCc2ccco2)cc1	5	-5	-7	-2	-4	17346*
COC(=O)c1[nH]c2ccc(C)cc2c1NC(=O)CCN1CCN(Cc2ccc3c(c2)OCO3)CC1	-3	-4	-10	0	0	22086*
COc1ccc(CC(=O)Nc2ccc3c(c2)CCCN3S(=O)(=O)c2ccccc2)cc1	·	·	-1	·	·	·
Cc1ccc(-n2ncc3c(=O)n(NC(=O)C4CCCO4)cnc32)cc1C (configuration not stated)	·	·	-5	·	·	·
Cc1cc(C(=O)Nc2nc(-c3cc4ccccc4o3)cs2)n(C)n1	·	·	-3	·	·	·
Nc1nc2nc(-c3ccc(OCc4ccccc4)cc3)cc(C(F)(F)F)n2n1	58*	-11	-2	1	2	4201
CCOC(=O)c1ccc(Nc2n[nH]c3nc4[nH]ncc4c(=O)n23)cc1	·	·	-12	·	·	·
CC1CCc2cc(F)ccc2N1C(=O)CCCSc1ccc(NC(=O)C2CC2)nn1 (configuration not stated)	·	·	-4	·	·	·
SMILES	MazEF act	Anthrax LF inh2	SSB-PriA inh	BoNT A protease	BoNT F protease	Autofluor counter
O=C(NCCCNCc1ccccc1)C(=NO)c1ccccc1	·	·	-9	·	·	·
CN(N=Cc1cccc2cccnc12)c1ccc([N+](=O)[O-])cc1[N+](=O)[O-]	935*	4	-12	0	-2	3581
CC(C)(C)OC(=O)NCCc1nnc(SCc2ccccc2Cl)o1	-3	0	-10	0	0	16944*
O=C(CSc1nnc(-c2ccccn2)n1Cc1ccco1)Nc1ccc2c(c1)OCO2	-3	-3	-9	-1	-3	20585*
COc1ccc(NC(=S)N/N=C2\CC(C)(C)Oc3ccc(O)cc32)cc1	-4	-2	·	1	-6	2570
O=C(c1cc(-c2ccc3c(c2)OCO3)on1)N1CCOCC1	2	-1	-8	?	-2	23477*
O=C(Nc1cccn2ncnc12)c1ccc(Cl)cc1	4	-9	-3	?	-6	23079*
COc1ccc(S(=O)(=O)Nc2ccncc2)cc1C	·	·	14	·	·	·
CCn1c(C2CCN(C(=O)c3ccc(Cl)s3)CC2)nn(CCOC)c1=O	·	·	-11	·	·	·
